{"source": "PubChem BioAssay AID1851", "about": "(National Center for Advancing Translational Sciences (NCATS), 2009)", "note": "In all, about 16,000 compounds went through this assay and about 5,100 (32%) were called active. Another 25% or so got no clear call; they are omitted. Calls come from the whole dose curve; as a rule, active = well fitted curve in the direction sought with a large enough effect; inconclusive = small, poorly fitted or top-dose-only effect, or effect the other way; inactive = no such curve, though single readings can be large or run the other way. The list shows a part of the results. % is set by controls: 0 for no effect and ±100 for the full control effect."}
{"target": "Cytochrome P450 3A4 (Homo sapiens) (UniProt P08684)", "sequence (P08684 whole entry, looked up)": "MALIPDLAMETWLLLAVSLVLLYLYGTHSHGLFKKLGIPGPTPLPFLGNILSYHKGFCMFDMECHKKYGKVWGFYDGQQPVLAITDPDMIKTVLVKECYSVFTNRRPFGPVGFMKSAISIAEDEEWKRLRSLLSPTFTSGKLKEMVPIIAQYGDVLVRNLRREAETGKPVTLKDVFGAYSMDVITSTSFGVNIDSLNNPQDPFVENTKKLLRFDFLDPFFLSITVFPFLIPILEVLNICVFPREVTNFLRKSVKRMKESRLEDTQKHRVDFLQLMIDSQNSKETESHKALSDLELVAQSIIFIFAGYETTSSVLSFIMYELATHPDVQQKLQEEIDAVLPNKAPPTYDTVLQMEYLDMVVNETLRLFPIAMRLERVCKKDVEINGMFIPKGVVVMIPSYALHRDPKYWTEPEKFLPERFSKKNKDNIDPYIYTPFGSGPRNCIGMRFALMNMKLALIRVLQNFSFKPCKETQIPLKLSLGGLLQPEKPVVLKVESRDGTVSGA", "assay": "Cytochrome panel assay with activity outcomes", "details": "recombinant CYP, pro-luciferin dealkylation, luminescence, p450-cyp3a4; series mostly up to 57.1 µM"}
{"compound": "O=c1cc(-c2ccccc2)[nH]c2nc(Cl)ccc12", "AC50": "inactive"}
{"compound": "COc1cccc(/C=N/n2nnc3c(cnn3-c3ccccc3)c2=O)c1", "AC50": "inactive"}
{"compound": "O=[N+]([O-])C(/C=C(\\Cl)[N+](=O)[O-])=C1N(Cc2ccc(Cl)nc2)CCN1Cc1ccc(Cl)nc1", "AC50": "14.1 µM (active)"}
{"compound": "CCCCN(CC)S(=O)(=O)N1CCC(C(=O)NCCCN2CCOCC2)CC1", "AC50": "11.2 µM (active)"}
{"compound": "CS(=O)(=O)N1CCC2(CCN(C(=O)Nc3cccc(F)c3)CC2)CC1", "AC50": "inactive"}
{"compound": "NC(N)=Nc1nc(CCN2C(=O)c3ccccc3C2=O)cs1", "AC50": "inactive"}
{"compound": "CN1CCN(c2ncc3nc(CCc4ccccc4)c(=O)n(Cc4ccc(F)cc4)c3n2)CC1", "AC50": "5.01 µM (active)"}
{"compound": "O=C1c2ccccc2-c2n[nH]c3cccc1c23", "AC50": "3.98 µM (active)"}
{"compound": "CCCCNC(=O)CSc1nc2cc(OC)c(OC)cc2c(=O)n1Cc1ccc(OC)cc1", "AC50": "2.82 µM (active)"}
{"compound": "Cc1nnc(SCC(=O)Nc2nccs2)[nH]c1=O", "AC50": "inactive"}
{"compound": "COc1ccc(/C=N/NC(=O)CCCC(=O)NC2CCCCC2)cc1", "AC50": "12.6 µM (active)"}
{"compound": "CCOC(=O)CSc1nnc(CNC(=O)c2ccc(OC)cc2)n1C1CCCCC1", "AC50": "2 µM (active)"}
{"compound": "COc1ccc(NC(=O)CN2c3cccc4cccc(c34)S2(=O)=O)cc1", "AC50": "4.47 µM (active)"}
{"compound": "CCOC(=O)c1cnc(-c2ccccc2)nc1Oc1ccc(Cl)cc1", "AC50": "inactive"}
{"compound": "CCn1nc(C(=O)Nc2ccccc2C)c(Cl)c1Cl", "AC50": "inactive"}
{"compound": "Cc1c(Br)c([N+](=O)[O-])nn1CC(=O)NCc1ccccn1", "AC50": "inactive"}
{"compound": "Cc1ccc(NC(=O)N/C=C/c2ccc(Cl)cc2)cc1", "AC50": "0.0501 µM (active)"}
{"compound": "O=C1CCCC=C1[C@@H](O)C1CCCCC1", "activity, negative = inhibition": "-18.7% [at 11.4 µM] (inactive)"}
{"compound": "Cc1ccc(-c2ccc(=O)n(CC(=O)N3CCN(c4cccc(C)c4)C(C)C3)n2)cc1", "note": "(configuration not stated)", "AC50": "14.1 µM (active)"}
{"compound": "Nc1nc(N)[n+]([O-])c(N)c1NCO", "activity, negative = inhibition": "-2.59% [at 11.4 µM] (inactive)"}
{"compound": "Cc1ccc(C)c(S(=O)(=O)NC(CC(C)C)C(=O)O)c1", "note": "(configuration not stated)", "AC50": "inactive"}
{"compound": "C[C@]12CC3CC(N)(C1)C[C@@](C)(C3)C2", "AC50": "inactive"}
{"compound": "Clc1ccccc1-c1ccc2ncnc(NC3CCNCC3)c2c1", "AC50": "inactive"}
{"compound": "C=C1CC[C@H](O)C/C1=C/C=C1\\CCC[C@]2(C)[C@H]1CC[C@H]2[C@@H](C)/C=C\\[C@@H](C)C(C)C", "AC50": "inactive"}
{"compound": "CCN(CC)CCC(=O)Nc1ccc2c(c1)N(C(=O)CN(CC)CC)c1ccccc1CC2", "activity, negative = inhibition": "3.63% [at 2.29 µM] (inactive)"}
{"compound": "Cc1cc(OCC(F)(F)C(F)(F)C(F)(F)C(F)(F)C(F)(F)C(F)F)nc(N)n1", "AC50": "inactive"}
{"compound": "Cc1cccc(NC(NC(=O)c2cccnc2)C(Cl)(Cl)Cl)c1", "note": "(configuration not stated)", "AC50": "10 µM (active)"}
{"compound": "COC(=O)C1=C(NC(=O)c2ccc(C)c(C)c2)CCS1", "AC50": "28.2 µM (active)"}
{"compound": "COc1ccc(-c2nc3c([nH]2)c(=O)n(C)c(=O)n3C)c(OC)c1", "AC50": "1.58 µM (active)"}
{"compound": "C=CCN(CC=C)C(=S)NC(=O)c1ccc(OC)c(Br)c1", "AC50": "0.891 µM (active)"}
{"compound": "N[C@H](CCC(=O)NCS(=O)(=O)O)C(=O)O", "AC50": "inactive"}
{"compound": "OC[C@@H]1O[C@@H](n2cnc3c(NC4CCCC4)ncnc32)[C@H](O)[C@H]1O", "AC50": "inactive"}
{"compound": "CCOC(=O)N1CCN(c2c(-c3ccccc3)c3cc(Cl)ccc3[nH]c2=O)CC1", "AC50": "inactive"}
{"compound": "COc1cccc(NC(=O)c2oc3ccccc3c2NC(=O)c2ccc3c(c2)OCO3)c1", "AC50": "1.78 µM (active)"}
{"compound": "CC(=O)N1CCN(C)CC1", "AC50": "inactive"}
{"compound": "COc1ccc(-c2nc3cnc(N4CCOCC4)nc3n(Cc3cccs3)c2=O)cc1", "AC50": "inactive"}
{"compound": "CC(=O)Nc1ccc(S(=O)(=O)NC2(C(F)(F)F)NC(=O)N(c3ccc(Cl)cc3)C2=O)cc1", "note": "(configuration not stated)", "AC50": "inactive"}
{"compound": "Cc1ccccc1-c1nc(-n2ccnc2)c2ccccc2n1", "AC50": "0.398 µM (active)"}
{"compound": "O=C1NCCCC1C(=O)Nc1ccccc1C(F)(F)F", "note": "(configuration not stated)", "AC50": "inactive"}
{"compound": "Cc1ccc(CSc2nnc(C(F)(F)F)n2Cc2ccc(F)cc2)cc1", "AC50": "3.16 µM (active)"}
{"compound": "COc1ccccc1N1CCN(C(=O)C(NS(=O)(=O)c2cccs2)c2ccccc2)CC1", "note": "(configuration not stated)", "AC50": "2 µM (active)"}
{"compound": "COC(=O)C1CC1C(NC(=O)[C@H]1CCCCN1)c1ccccc1", "note": "(some centres not stated)", "AC50": "10 µM (active)"}
{"compound": "CCCN1CC=C2C(C#N)=C(N)C(C#N)(C#N)C(c3cc(OC)ccc3OC)C2C1", "note": "(configuration not stated)", "AC50": "2 µM (active)"}
{"compound": "CS(=O)(=O)Nc1cccc(-c2ccc3ncnc(NC4CCNCC4)c3c2)c1", "AC50": "inactive"}
{"compound": "O=c1c2cc(Br)ccc2[nH]c(=S)n1Cc1cccnc1", "AC50": "0.398 µM (active)"}
{"compound": "COc1ccccc1CNc1ncncc1-c1ccccc1C(F)(F)F", "AC50": "0.0794 µM (active)"}
{"compound": "COCCCNC(=O)Cn1nc(-c2ccccc2OC)ccc1=O", "AC50": "inactive"}
{"compound": "COc1cccc(Cn2c(=O)c(-c3cc(F)cc(F)c3)nc3cnc(N(C)C)nc32)c1", "AC50": "inactive"}
{"compound": "O=C(NCc1ccc2c(c1)OCO2)C1CC(=O)N(C2CCCC2)C1", "note": "(configuration not stated)", "AC50": "4.47 µM (active)"}
{"compound": "Cc1ccnc(N)c1", "AC50": "inactive"}
{"compound": "Cc1c(NC(=O)CCCOc2ccccc2)cccc1[N+](=O)[O-]", "AC50": "14.1 µM (active)"}
{"compound": "Cc1ncn(-c2ccccc2O)c1C", "activity, negative = inhibition": "-10.7% [at 11.4 µM] (inactive)"}
{"compound": "CN1CCN(c2ccc([N+](=O)[O-])cc2C(=O)N2CCOCC2)CC1", "AC50": "inactive"}
{"compound": "CN(C)c1ncc2nc(CCc3ccccc3)c(=O)n(Cc3cccs3)c2n1", "AC50": "10 µM (active)"}
{"compound": "O=C(Nc1ccc2ncccc2c1)Nc1ccc2ncccc2c1", "activity, negative = inhibition": "-24.8% [at 11.4 µM] (inactive)"}
{"compound": "C/C(CC/C(C)=N/O)=N/O", "activity, negative = inhibition": "-10.6% [at 11.4 µM] (inactive)"}
{"compound": "COc1ccc(S(=O)(=O)NCc2ccc(C(=O)N3CCN(c4ccccn4)CC3)cc2)cc1", "AC50": "15.8 µM (active)"}
{"compound": "COc1cc2c(cc1OC)CN(CC(=O)Nc1ccc3c(c1)OCO3)CC2", "AC50": "3.55 µM (active)"}
{"compound": "O[C@@H]1[C@@H](OCc2ccccc2)OC[C@H](O)[C@@H]1O", "activity, negative = inhibition": "-2.87% [at 11.4 µM] (inactive)"}
{"compound": "COC(=O)C/C=C\\[C@@H](C)[C@@H](/C=N\\O[C@@H](C)CN1CCCc2nc(C)c(C)cc21)NS(=O)(=O)c1ccc(C)cc1", "activity, negative = inhibition": "-80.9% [at 11.4 µM] (inactive)"}
{"compound": "O=C1c2cccc3c(Cl)ccc(c23)C(=O)N1O", "activity, negative = inhibition": "-15% [at 11.4 µM] (inactive)"}
{"compound": "CCC1(C)CC(CCNS(=O)(=O)c2ccc(C)cc2)(c2ccc(C)cc2)CCO1", "note": "(configuration not stated)", "AC50": "3.55 µM (active)"}
{"compound": "C[C@@]1(O)CCOC(=O)C1", "activity, negative = inhibition": "-3.83% [at 25.6 µM] (inactive)"}
{"compound": "NC(=O)c1cc[n+](CC2=C(C(=O)O)N3C(=O)[C@@H](NC(=O)[C@H](c4ccccc4)S(=O)(=O)[O-])[C@@H]3SC2)cc1", "AC50": "inactive"}
{"compound": "Cc1cccc(CNc2ncnc3ccc(-c4cccnc4)cc23)c1", "AC50": "1 µM (active)"}
{"compound": "O=C(Nc1cc(C(=O)Nc2ccc(S(=O)(=O)O)cc2S(=O)(=O)O)cc(C(=O)Nc2ccc(S(=O)(=O)O)cc2S(=O)(=O)O)c1)Nc1cc(C(=O)Nc2ccc(S(=O)(=O)O)cc2S(=O)(=O)O)cc(C(=O)Nc2ccc(S(=O)(=O)O)cc2S(=O)(=O)O)c1", "AC50": "inactive"}
{"compound": "COC(=O)[C@@]1(Cc2ccccc2)[C@H]2c3cc(C(=O)N4CCCC4)n(CCc4ccccn4)c3C[C@H]2CN1C(=O)c1ccccc1", "AC50": "2 µM (active)"}
{"compound": "COC(=O)COc1ccc2c(-c3cccc([N+](=O)[O-])c3)cc(=O)oc2c1", "AC50": "inactive"}
{"compound": "CCn1c(=O)[nH]c2ccccc2c1=O", "activity, negative = inhibition": "5.24% [at 2.29 µM] (inactive)"}
{"compound": "O=c1[nH]n(-c2cccc(Cl)c2)c2ncccc12", "AC50": "inactive"}
{"compound": "Nc1nc2c(ncn2COCCO)c(=O)[nH]1", "AC50": "inactive"}
{"compound": "CN(C)CCN(Cc1cccs1)c1ccccn1", "AC50": "inactive"}
{"compound": "O=C(O)[C@@H]1[C@@H](C(=O)Nc2ncccn2)[C@@H]2C=C[C@@H]1O2", "activity, negative = inhibition": "-13% [at 11.4 µM] (inactive)"}
{"compound": "C[C@]1(c2ccccc2)OC(C(=O)O)=CC1=O", "AC50": "inactive"}
{"compound": "COc1ccc(C(=O)NC2CCN(C(=S)Nc3cccc(C)c3)CC2)cc1", "AC50": "15.8 µM (active)"}
{"compound": "COC(=O)c1ccc(/C=N\\NC(=O)c2ccc(C)cc2Cl)cc1", "AC50": "3.55 µM (active)"}
{"compound": "N#CCCn1c(=O)c(CCc2ccccc2)nc2cnc(Oc3cccc(Cl)c3)nc21", "AC50": "0.794 µM (active)"}
{"compound": "Cc1nc2cnc(Oc3cccc(Cl)c3)nc2n(CCc2ccccc2)c1=O", "AC50": "inactive"}
{"compound": "CCOC(=O)CSc1cc(CS(=O)c2ccc(Cl)cc2)nc(-c2ccccc2)n1", "note": "(configuration not stated)", "AC50": "7.08 µM (active)"}
{"compound": "O=C(c1ccncc1)N1CCC2(CC1)CCN(c1ncccn1)CC2", "AC50": "inactive"}
{"compound": "O=c1c2ccccc2nnn1CSc1ccc2c(c1)OCCO2", "AC50": "inactive"}
{"compound": "Cc1cc(NCc2ccccn2)ccc1Br", "AC50": "12.6 µM (active)"}
{"compound": "CCCCc1nc(SCC(=O)Nc2ncccn2)n[nH]1", "AC50": "inactive"}
{"compound": "CC(OC(=O)Cn1c(C(F)(F)F)nc2ccccc21)C(N)=O", "note": "(configuration not stated)", "AC50": "inactive"}
{"compound": "COc1ccc(COC(=O)N/N=C(\\C)CC(=O)Nc2c(C)cc(C)cc2C)cc1", "AC50": "1.78 µM (active)"}
{"compound": "CCOC(=O)C1(C(=O)O)NC(=O)CC1c1ccccc1", "note": "(configuration not stated)", "AC50": "inactive"}
{"compound": "CC(=O)OC[C@@H]1O[C@@H](O/N=C2/C[C@@H](O)[C@@H](O)[C@@H]3[C@@H]4C(=O)N(C5CCCCC5)C(=O)[C@H]4CC[C@@H]23)[C@H](OC(C)=O)[C@H](OC(C)=O)[C@@H]1OC(C)=O", "activity, negative = inhibition": "-21.5% [at 11.4 µM] (inactive)"}
{"compound": "CC(C)CN1CCC2(CC1)CCN(C(=O)c1cccn1C)CC2", "AC50": "inactive"}
{"compound": "Cn1c(=O)c(-c2ccc(Cl)cc2)nc2cncnc21", "AC50": "inactive"}
{"compound": "CN(C)C(=O)/N=N\\C(=O)N(C)C", "AC50": "inactive"}
{"compound": "C/C(=N\\N=C(c1ccccc1)c1ccccc1)c1cccs1", "AC50": "14.1 µM (active)"}
{"compound": "Nc1nc(NCCc2ccc(O)cc2)nc2nc(-c3ccco3)nn12", "AC50": "15.8 µM (active)"}
{"compound": "CC[C@H](C(=O)c1cccs1)C(O)(C(F)(F)F)C(F)(F)F", "activity, negative = inhibition": "-6.43% [at 11.4 µM] (inactive)"}
{"compound": "CCOC(=O)c1cc(CC)sc1NC(=O)c1cc(OCC)c(OCC)c(OCC)c1", "AC50": "22.4 µM (active)"}
{"compound": "O=C(CCN1C(=O)C2C3C=CC(C3)C2C1=O)N1CCN(c2cccc(Cl)c2)CC1", "note": "(configuration not stated)", "AC50": "1.12 µM (active)"}
{"compound": "O=C(CN1CCCC1)N/N=C/c1ccc(-c2cccc(Cl)c2)o1", "activity, negative = inhibition": "13.8% [at 2.29 µM] (inactive)"}
{"compound": "COc1ccccc1Cn1c(=S)[nH]c2cc(C(=O)N3CCN(C)CC3)ccc2c1=O", "AC50": "inactive"}
